Inconclusive results are not listed. The source made the active and inactive calls. Unless noted, the call rests on the fitted dose curve.
Experiments:
[1] = Nuclear factor erythroid 2-related factor 2/antioxidant responsive element (Nrf2/ARE) small molecule agonists: qHTS cell viability counter screen in human keratinocytes (AID 1919968; active means well fitted curve in the direction sought with a large enough effect in the repeat runs; an effect the other way counts as inactive or inconclusive; further: nearly all actives have a fitted effect of over 55% in size; further: potency means the concentration at half of the fitted maximal effect)
How it was run: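 HaCaT ARE reporter line, 1,500 cells/well; 5 h settle, 37 C/5% CO2; cpd in DMSO pinned; 23 h exposure; CellTiter-Fluor, 1 h; fluorescence.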

[2] = Nuclear factor erythroid 2-related factor 2/antioxidant responsive element (Nrf2/ARE) small molecule agonists: luciferase reporter gene qHTS assay in human keratinocytes (AID 1919969); further: nearly all actives have a fitted effect of over 35% in size; further: potency means the concentration at half of the fitted maximal effect
[3] = molecular target: KiSS-1 receptor (Homo sapiens) (UniProt Q969F8); experiment: Human kisspeptin (KISS1R) small molecule agonists, calcium flux assay in KISS1R-HEK293 cells (AID 1920064; active means well fitted curve in the direction sought with a large enough effect in the repeat runs; an effect the other way counts as inactive or inconclusive; further: potency means the concentration at half of the fitted maximal effect)
How it was run: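 Stable human KISS1R HEK293 line; 18 h plating, 37 C/5% CO2; calcium dye 1 h 37 C; compound pin transfer; kinetic fluorescence Ex/Em 480/540, 3 min.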

[4] = p53 small molecule agonists, cell-based qHTS assay with human liver microsomes (AID 1963577);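 further: p53 response element beta-lactamase reporter cells with liver microsomes plus NADPH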
How it was run: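 Steps: plate p53RE-bla cells, incubate 5 h at 37 C; add compound in DMSO; add microsomes (0.5 mg/mL final) and NADPH (0.5 mg/mL final); incubate 16 h at 37 C; add LiveBLAzer, 2 h RT; read fluorescence.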

[5] = p53 small molecule agonists, cell-based qHTS assay with rat liver microsomes (AID 1963578)
How it was run: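 Metabolic activation is supplied by rat liver microsomes with NADPH (each 0.5 mg/mL final). p53RE-bla cells incubate with compound 16 h at 37 C; reporter activity is measured by LiveBLAzer fluorescence.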

[6] = p53 small molecule agonists, cell-based qHTS assay with human liver microsomes: qHTS cell viability counter screen (AID 1963579); further: nearly all actives have a fitted effect of over 45% in size; further: potency means the concentration at half of the fitted maximal effect
How it was run: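 After the 460/530 nm beta-lactamase read, CellTiter-Glo was added to the same wells and luminescence measured after 30 min at room temperature, giving viability of p53RE-bla cells treated 16 h with compounds plus microsomes and NADPH.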

[7] = p53 small molecule agonists, cell-based qHTS assay with rat liver microsomes: qHTS cell viability counter screen (AID 1963580); further: nearly all actives have a fitted effect of over 45% in size
How it was run: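 In HCT-116 cells carrying a p53 response element-bla reporter, compounds were metabolically activated in situ by rat liver microsomes with NADPH over 16 h. Cell ATP content then served as the cytotoxicity measure.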

[8] = p53 small molecule agonists, cell-based qHTS assay: qHTS cell viability counter screen (AID 1963581); further: nearly all actives have a fitted effect of over 45% in size; further: potency means the concentration at half of the fitted maximal effect
How it was run: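 HCT-116 p53RE-bla cells, 4,000/well, plated 5 h before compound pin transfer; 16 h at 37 C; bla substrate 2 h RT; then CellTiter-Glo, 30 min RT, luminescence.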

[9] = molecular target: Beta-2 adrenergic receptor (Homo sapiens) (UniProt P07550); experiment: Adrenergic beta2 receptor (ADRB2) small molecule antagonists, cell-based qHTS assay (AID 1963592); further: series mostly up to about 92 µM; nearly all actives have a fitted effect of over 50% in size
How it was run: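 Cells (CHO, stable ADRB2 overexpression) incubated 18-20hr at 37C; compounds added from DMSO; agonist mix (1nM isoproterenol, 100uM IBMX, 25uM Ro-20-1724) added; 0.5hr RT; d2-cAMP and anti-cAMP-cryptate added; 1hr RT; 665/615 nm read.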

[10] = molecular target: D(2) dopamine receptor (Homo sapiens) (UniProt P14416); experiment: Dopamine D2 receptor (DRD2) small molecule agonists, cell-based qHTS assay (AID 1963594); further: nearly all actives have a fitted effect of over 35% in size
How it was run: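 HEK293 cells stably expressing DRD2 were cultured 24 h at 37 C, then given Ro20-1724 (0.1 mM final) and compounds for 10 min at room temperature. NKH477 (200nM) was then added for 30 min. cAMP was read by HTRF.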

[11] = G protein-coupled receptor (GPCR) small molecule agonists, calcium flux assay: HEK293 wild type cell line counter screen (AID 1920065)
How it was run: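 Kinetic fluorescence at Ex/Em 480/540, recorded every second over 3 min, served as the read-out after compound addition. Each compound was tested at 15 concentrations in triplicate on cells pre-loaded with calcium dye for 1 h.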

[12] = molecular target: 5-hydroxytryptamine receptor 2A (Homo sapiens) (UniProt P28223); experiment: 5-hydroxytryptamine receptor 2A (HTR2A) small molecule antagonists, cell-based qHTS assay (AID 1963586); further: nearly all actives have a fitted effect of over 45% in size; further: potency means the concentration at half of the fitted maximal effect
How it was run: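 Antagonist-mode intracellular calcium assay: DOI (4 nM) added after 5 min compound pre-incubation at room temperature to dye-loaded HTR2A-CHO cells. Fluorescence followed for 3 min, sampled every second.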

[13] = molecular target: 5-hydroxytryptamine receptor 2A (Homo sapiens) (UniProt P28223); experiment: 5-hydroxytryptamine receptor 2A (HTR2A) small molecule agonists, cell-based qHTS assay (AID 1963587); further: nearly all actives have a fitted effect of over 30% in size; further: potency means the concentration at half of the fitted maximal effect
How it was run: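 HTR2A-CHO cells, plated 18 h at 37 C/5% CO2, dye-loaded 1 h at 37 C; compounds in DMSO added by pin tool (agonist mode). Intracellular calcium flux read as kinetic fluorescence on FDSS over 2 min at 1 s intervals.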

[14] = molecular target: Muscarinic acetylcholine receptor M1 (Homo sapiens) (UniProt P11229); experiment: Cholinergic receptor muscarinic 1 (CHRM1) small molecule antagonists, cell-based qHTS assay (AID 1963588); further: nearly all actives have a fitted effect of over 40% in size; further: potency means the concentration at half of the fitted maximal effect
How it was run: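 CHRM1-CHO calcium-flux assay, antagonist mode. Cells were seeded 18 h, dye-loaded 1 h at 37 C and given compound for 5 min at RT, then acetylcholine was added at 50nM. FDSS fluorescence was read 3 min; 15 concentrations, three runs.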

[15] = molecular target: Muscarinic acetylcholine receptor M1 (Homo sapiens) (UniProt P11229); experiment: Cholinergic receptor muscarinic 1 (CHRM1) small molecule agonists, cell-based qHTS assay (AID 1963589); further: nearly all actives have a fitted effect of over 35% in size; further: potency means the concentration at half of the fitted maximal effect
How it was run: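 Human M1 in stable CHO line; 18 h plating, 1 h dye load 37 C; cpd added (agonist mode); Ca2+ fluorescence kinetic read, 1 s intervals; 15 conc, 3 runs.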

[16] = p53 small molecule agonists, cell-based qHTS assay (AID 1963582; active means well fitted activation curve with a large enough effect in the signal ratio in the repeat runs, not every such curve was filed as active; the % refers to the signal ratio)
How it was run: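 Reporter line: p53RE-bla. Pre-incubation 5 h, 37 C, 5% CO2; compound (DMSO, pin tool) 16 h, 37 C; B/G FRET substrate 2 h RT; fluorescence intensity read.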

[17] = cAMP Responsive Elements (CRE) small molecule agonists, cell-based qHTS assay (AID 1963590)
How it was run: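 HEK 293T CRE-bla, 2,000 cells/well, 18 h preincubation 37 C/5% CO2; cpds (DMSO) pinned, 3 h; LiveBLAzer B/G FRET substrate, 2 h RT.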

[18] = cAMP Responsive Elements (CRE) small molecule antagonists, cell-based qHTS assay (AID 1963591; active means well fitted inhibition curve with a large enough effect in the signal ratio in the repeat runs, not every such curve was filed as active; the % refers to the signal ratio)
How it was run: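 Beta-lactamase reporter read by FRET substrate (LiveBLAzer B/G) after 2 h at room temperature. CRE-bla HEK293T cells had received compound plus 0.25 uM (final) NKH477 for 3 h at 37 °C.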

[19] = molecular target: D(2) dopamine receptor (Homo sapiens) (UniProt P14416); experiment: Dopamine D2 receptor (DRD2) small molecule antagonists, cell-based qHTS assay (AID 1963595; active means well fitted inhibition curve with a large enough effect in the signal ratio in the repeat runs, with a control signal flat; the % refers to the signal ratio; further: potency means the concentration at half of the fitted maximal effect)
How it was run: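 HTRF cAMP read-out at 665 and 620 nm emission (340 nm excitation). Antagonist mode: compounds were tested against 12 nM quinpirole in DRD2-HEK293 cells, with 200 nM NKH477 raising cAMP and 0.1 mM Ro20-1724 blocking its breakdown.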
On the % scale 0 is the no-effect control and ±100 the full control effect.

KiSS-1 receptor (Homo sapiens), sequence (Q969F8 whole entry, looked up): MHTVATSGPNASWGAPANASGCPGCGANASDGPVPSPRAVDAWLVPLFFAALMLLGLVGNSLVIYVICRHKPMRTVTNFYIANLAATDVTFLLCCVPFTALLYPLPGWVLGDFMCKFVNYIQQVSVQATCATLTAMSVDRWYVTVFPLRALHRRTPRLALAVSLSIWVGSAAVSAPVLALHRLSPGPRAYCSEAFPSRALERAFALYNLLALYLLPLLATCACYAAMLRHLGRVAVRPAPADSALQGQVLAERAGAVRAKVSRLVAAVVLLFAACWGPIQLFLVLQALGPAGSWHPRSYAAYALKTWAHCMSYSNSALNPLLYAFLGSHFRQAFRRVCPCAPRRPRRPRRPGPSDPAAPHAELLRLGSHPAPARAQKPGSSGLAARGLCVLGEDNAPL
Beta-2 adrenergic receptor (Homo sapiens), sequence (P07550 whole entry, looked up): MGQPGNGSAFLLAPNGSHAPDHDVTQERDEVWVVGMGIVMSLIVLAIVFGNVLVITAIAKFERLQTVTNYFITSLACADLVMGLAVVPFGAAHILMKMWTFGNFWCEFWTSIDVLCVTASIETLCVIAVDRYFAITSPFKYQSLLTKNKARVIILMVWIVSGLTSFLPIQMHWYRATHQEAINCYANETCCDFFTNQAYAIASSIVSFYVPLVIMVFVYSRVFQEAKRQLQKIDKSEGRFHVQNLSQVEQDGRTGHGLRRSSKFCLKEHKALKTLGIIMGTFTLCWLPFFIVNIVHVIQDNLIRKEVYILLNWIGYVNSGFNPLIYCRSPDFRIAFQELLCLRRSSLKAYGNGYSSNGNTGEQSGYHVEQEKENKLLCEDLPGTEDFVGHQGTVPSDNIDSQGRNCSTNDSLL
Muscarinic acetylcholine receptor M1 (Homo sapiens), sequence (P11229 whole entry, looked up): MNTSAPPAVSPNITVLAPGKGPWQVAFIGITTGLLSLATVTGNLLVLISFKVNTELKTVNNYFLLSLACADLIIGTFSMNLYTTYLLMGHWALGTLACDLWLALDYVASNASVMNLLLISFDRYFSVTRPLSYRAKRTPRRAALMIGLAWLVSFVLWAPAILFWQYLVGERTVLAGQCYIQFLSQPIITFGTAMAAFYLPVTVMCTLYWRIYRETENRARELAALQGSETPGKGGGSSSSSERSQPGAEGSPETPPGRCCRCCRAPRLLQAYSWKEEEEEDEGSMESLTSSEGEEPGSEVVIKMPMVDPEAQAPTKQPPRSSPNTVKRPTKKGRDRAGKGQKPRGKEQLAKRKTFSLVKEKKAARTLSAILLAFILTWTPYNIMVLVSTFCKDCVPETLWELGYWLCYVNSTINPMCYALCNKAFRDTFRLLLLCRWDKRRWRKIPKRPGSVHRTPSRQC
D(2) dopamine receptor (Homo sapiens), sequence (P14416 whole entry, looked up): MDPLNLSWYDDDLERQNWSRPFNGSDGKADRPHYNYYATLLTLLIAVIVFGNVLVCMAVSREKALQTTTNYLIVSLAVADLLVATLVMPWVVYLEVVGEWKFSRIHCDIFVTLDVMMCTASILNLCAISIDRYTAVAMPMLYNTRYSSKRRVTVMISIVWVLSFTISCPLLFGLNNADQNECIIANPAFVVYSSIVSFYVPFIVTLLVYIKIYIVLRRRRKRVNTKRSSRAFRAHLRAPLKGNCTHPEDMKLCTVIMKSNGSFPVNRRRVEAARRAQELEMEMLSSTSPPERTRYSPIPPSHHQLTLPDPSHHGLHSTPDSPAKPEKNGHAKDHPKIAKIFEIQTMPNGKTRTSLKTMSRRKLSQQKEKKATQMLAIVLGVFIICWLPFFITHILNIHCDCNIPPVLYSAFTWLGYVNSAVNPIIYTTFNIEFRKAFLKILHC
5-hydroxytryptamine receptor 2A (Homo sapiens), sequence (P28223 whole entry, looked up): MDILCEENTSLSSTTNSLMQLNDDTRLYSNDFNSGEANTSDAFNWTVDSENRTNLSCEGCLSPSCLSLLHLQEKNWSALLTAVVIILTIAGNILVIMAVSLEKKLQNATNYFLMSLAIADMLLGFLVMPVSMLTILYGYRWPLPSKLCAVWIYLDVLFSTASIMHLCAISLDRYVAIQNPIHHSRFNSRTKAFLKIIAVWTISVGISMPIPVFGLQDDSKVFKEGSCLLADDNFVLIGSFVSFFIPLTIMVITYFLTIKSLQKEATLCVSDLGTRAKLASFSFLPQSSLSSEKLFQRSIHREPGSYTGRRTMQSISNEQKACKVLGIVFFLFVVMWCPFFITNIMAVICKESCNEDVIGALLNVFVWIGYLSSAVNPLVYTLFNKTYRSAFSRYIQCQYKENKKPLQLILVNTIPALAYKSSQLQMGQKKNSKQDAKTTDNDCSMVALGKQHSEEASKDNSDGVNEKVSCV

CC(=O)S[C@@H]1CC2=CC(=O)CC[C@]2(C)[C@H]2CC[C@@]3(C)[C@@H](CC[C@@]34CCC(=O)O4)[C@H]12
inactive: Potency [1] | Potency [3] | Potency [4] | Potency [5] | Potency [6] | Potency [7] | Potency [8] | Potency [9] | Potency [10]
active: Potency [2] 24.3 µM

COc1cc(C(C)C)c2c(c1)S(=O)(=O)N(COc1cc(=O)n3cccc(OCCN4CCCCC4)c3n1)C2=O
inactive: activity change, negative = cytotoxicity [1] -10.3% [at 19 µM] | activation [3] -3.13% [at 15.8 µM] | activation [11] 1.49% [at 11.8 µM] | activity change, negative = cytotoxicity [7] -0.988% [at 13.5 µM] | activity change, negative = cytotoxicity [8] -1.9% [at 13.5 µM] | activity, negative = inhibition [12] 4.6% [at 12.7 µM] | activation [13] -1.78% [at 15.9 µM] | activity, negative = inhibition [14] -3.39% [at 12.6 µM] | activation [15] -0.958% [at 15.8 µM] | activity change, negative = inhibition [9] 1.57% [at 19 µM] | activation [10] -15.5% [at 19 µM]
active: Potency [2] 2.91 µM

CN(C)[C@@H]1C(=O)C(C(N)=O)=C(O)[C@@]2(O)C(=O)C3=C(O)c4c(O)cccc4C[C@H]3C[C@@H]12
inactive: Potency [1] | Potency [2] | Potency [3] | Potency [11] | Potency [7] | Potency [12] | Potency [13] | Potency [14] | Potency [15] | Potency [9] | Potency [10]

CC(=O)c1ccc2c(c1)N(CCCN(C)C)c1ccccc1S2
inactive: Potency [1] | Potency [2] | Potency [3] | Potency [11] | Potency [6] | Potency [16] | Potency [13] | Potency [15] | Potency [17] | Potency [18] | Potency [9] | Potency [10]
active: Potency [12] 0.0259 µM | Potency [14] 0.41 µM | Potency [19] 1.68 µM

Fc1ccc(C(c2ccc(F)cc2)N2CCNCC2)cc1
active: Potency [14] 2.9 µM
inactive: Potency [1] | Potency [2] | Potency [3] | Potency [11] | Potency [7] | Potency [16] | Potency [13] | Potency [15] | Potency [17] | Potency [9] | Potency [10] | Potency [19]

C[C@]12CCC(=O)C=C1C=C[C@@H]1[C@@H]2CC[C@@]2(C)[C@H]1CC[C@@]21CCC(=O)O1
inactive: Potency [1] | Potency [2] | Potency [3] | Potency [4] | Potency [5] | Potency [6] | Potency [7] | Potency [8] | Potency [16] | Potency [12] | Potency [15] | Potency [9] | Potency [19]

Cc1cccc2c1cc1ccc3cccc4ccc2c1c34
inactive: Potency [1] | Potency [2] | Potency [3] | Potency [6] | Potency [7] | Potency [8] | Potency [12] | Potency [14] | Potency [9] | Potency [10] | Potency [19]

CC(=O)NCCCS(=O)(=O)O
inactive: Potency [1] | Potency [2] | Potency [4] | Potency [5] | Potency [6] | Potency [7] | Potency [8] | Potency [16] | Potency [12] | Potency [14] | Potency [17] | Potency [18] | Potency [9] | Potency [10] | Potency [19]
active: Potency [3] 11.9 µM | Potency [15] 23.8 µM

CCCCN(CCO)CCCC
inactive: Potency [1] | Potency [2] | Potency [3] | Potency [11] | Potency [6] | Potency [7] | Potency [12] | Potency [14] | Potency [15] | Potency [17] | Potency [9] | Potency [10] | Potency [19]

CC(C)c1ccc2c(c1)CC[C@H]1[C@](C)(CN)CCC[C@]21C
active: Potency [1] 12.2 µM | Potency [13] 49 µM | Potency [19] 68.6 µM
inactive: Potency [2] | Potency [11] | Potency [4] | Potency [5] | Potency [16] | Potency [14] | Potency [9] | Potency [10]

Cc1cccc(C)c1NC(=O)C(C)N (stereo unspecified)
inactive: Potency [1] | Potency [2] | Potency [11] | Potency [4] | Potency [5] | Potency [7] | Potency [8] | Potency [17] | Potency [18] | Potency [9] | Potency [10] | Potency [19]

NCCCCCCNCCCCCCN
inactive: Potency [1] | Potency [2] | Potency [3] | Potency [11] | Potency [8] | Potency [12] | Potency [13] | Potency [15] | Potency [17] | Potency [18] | Potency [9] | Potency [10] | Potency [19]

CC/C(=C(\c1ccc(O)cc1)c1ccc(OCCN(C)C)cc1)c1ccccc1
active: Potency [1] 30.7 µM | Potency [6] 20.5 µM | Potency [8] 20.5 µM
inactive: Potency [2] | Potency [3] | Potency [11] | Potency [12] | Potency [14] | Potency [10]

COc1ccc2c(c1)c1c3n2CCN(C)C3=NCC1
inactive: Potency [1] | Potency [2] | Potency [3] | Potency [11] | Potency [6] | Potency [13] | Potency [14] | Potency [15] | Potency [17] | Potency [18] | Potency [10] | Potency [19]

CCCCOCCOC(=O)COc1nc(Cl)c(Cl)cc1Cl
inactive: Potency [1] | Potency [2] | Potency [11] | Potency [4] | Potency [5] | Potency [6] | Potency [7] | Potency [16] | Potency [17] | Potency [18] | Potency [9]

Cc1cc(=O)c2c(O)c3c(O)cc(=O)c4c3c3c(cc(O)c1c23)C(C)(C)C=4O
inactive: activity, positive = activation [2] 7.38% [at 19 µM] | activation [3] 3.73% [at 15.8 µM] | activation [11] 4.32% [at 11.8 µM] | activity change, negative = cytotoxicity [6] -4.38% [at 13.5 µM] | activity change, negative = cytotoxicity [7] -8.38% [at 13.5 µM] | activity, negative = inhibition [12] 1.4% [at 12.7 µM] | activity, negative = inhibition [14] 5.23% [at 12.6 µM] | activation [15] 13.3% [at 15.8 µM] | activity change, negative = inhibition [9] 0.889% [at 19 µM] | activation [10] -19.9% [at 19 µM] | activity change, negative = inhibition [19] 5.59% [at 18.9 µM]
active: Potency [1] 4.11 µM | Potency [13] 0.657 µM
